# Experimental data as given in PubChem BioAssay (NCI).
# Compounds without any hit were thinned out: in the full panel of roughly 79,000, 15% have a hit. Values without a mark were called inactive. Calls of active or inactive are those of the source. Rule as the data show it: active = growth inhibition above about 70%; inactive = the rest.
# Assays:
# [1] = NCI Yeast Anticancer Drug Screen. Data for the wt1 strain (AID 149);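 also: 0% = growth of vehicle-treated wt1 cultures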; conditions: S. cerevisiae wt1 strain (SPY 50644) growth inhibition, active compounds read high
# Procedure, shortened: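 Vehicle-normalised growth inhibition; strain wt1; compound exposure.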
# [2] = NCI Yeast Anticancer Drug Screen. Data for the rad50EPP+ strain (AID 151);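 also: 0% = growth of vehicle-treated control cultures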; conditions: S. cerevisiae rad50 mutant strain, active compounds read high
# Procedure, shortened: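 In this screen, rad50EPP+ yeast were exposed to compounds. Growth inhibition was scored against vehicle-treated controls.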
# [3] = NCI Yeast Anticancer Drug Screen. Data for the mgt1 strain (AID 153); conditions: S. cerevisiae mgt1 mutant growth inhibition, active compounds read high
# Procedure, shortened: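 mgt1 strain exposed; growth vs vehicle control recorded as inhibition.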
# [4] = NCI Yeast Anticancer Drug Screen. Data for the rad50 strain (AID 155);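 also: 0% = growth of vehicle-only cultures of the same strain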; conditions: S. cerevisiae rad50 strain growth inhibition, active compounds read high
# Procedure, shortened: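 A DNA repair-deficient yeast mutant serves as the test organism; compound-induced growth inhibition is calculated against vehicle-treated cells.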
# [5] = NCI Yeast Anticancer Drug Screen. Data for the mec2-1 strain (AID 157); conditions: S. cerevisiae mec2-1 strain, active compounds read high
# Procedure, shortened: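 Vehicle-treated cultures served as reference for growth inhibition of compound-exposed mec2-1 yeast.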
# [6] = NCI Yeast Anticancer Drug Screen. Data for the rad14 strain (AID 159);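 also: 0% = growth of vehicle-treated control cultures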; conditions: S. cerevisiae rad14 strain growth inhibition, active compounds read high
# Procedure, shortened: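 Vehicle-treated cultures served as the baseline for growth inhibition of a DNA repair-mutant yeast strain exposed to each compound.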
# [7] = NCI Yeast Anticancer Drug Screen. Data for the sgs1 mgt1 strain (AID 161);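 also: 0% = growth of cultures given vehicle only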; conditions: S. cerevisiae sgs1 mgt1 strain, active compounds read high
# Procedure, shortened: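 Test agents were incubated with a DNA-repair-mutant yeast strain. Growth was then read and compared against vehicle-treated controls.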
# [8] = NCI Yeast Anticancer Drug Screen. Data for the CLN2oe strain (AID 163);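 also: 0% = growth of vehicle-only control cultures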; conditions: S. cerevisiae CLN2oe strain, active compounds read high
# Procedure, shortened: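 Inhibition relative to vehicle-treated yeast is reported. Cells: strain with genetic alteration in cell-cycle control, grown with compound.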
# [9] = NCI Yeast Anticancer Drug Screen. Data for the cln2 rad14 strain (AID 165);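 also: 0% = growth equal to vehicle treated cultures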; conditions: S. cerevisiae cln2 rad14 strain, active compounds read high
# Procedure, shortened: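 Each compound was tested on cln2 rad14 yeast. Inhibition of growth was calculated against vehicle-exposed controls.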
# [10] = NCI Yeast Anticancer Drug Screen. Data for the bub3 strain (AID 167); conditions: S. cerevisiae bub3 mutant strain, active compounds read high
# Procedure, shortened: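 Inhibition values come from growth of compound-treated mutant yeast normalised to vehicle-treated controls.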
# [11] = NCI Yeast Anticancer Drug Screen. Data for the wt2 strain (AID 169);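 also: 0% = growth of vehicle-treated yeast cultures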; conditions: S. cerevisiae wt2 strain growth inhibition, active compounds read high
# Procedure, shortened: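 Inhibition of yeast growth was determined after compound treatment, normalised to controls receiving only vehicle.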
# [12] = NCI Yeast Anticancer Drug Screen. Data for the mlh1 strain (AID 171);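 also: 0% = growth of vehicle-treated control cultures of the same strain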; conditions: S. cerevisiae mlh1 strain growth inhibition, active compounds read high
# Procedure, shortened: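 Vehicle-normalised growth inhibition of a repair- or checkpoint-altered yeast strain following compound treatment.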
# [13] = NCI Yeast Anticancer Drug Screen. Data for the sgs1 strain (AID 173);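 also: 0% = growth of vehicle-only control cultures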; conditions: S. cerevisiae sgs1 mutant, active compounds read high
# Procedure, shortened: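 Screen format: yeast with repair or checkpoint alterations, compound exposure, growth read relative to vehicle.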
# [14] = NCI Yeast Anticancer Drug Screen. Data for the mlh1 rad18 strain (AID 175); conditions: S. cerevisiae mlh1 rad18 strain growth inhibition, active compounds read high
# Procedure, shortened: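 Vehicle-treated cultures served as the reference for growth inhibition in a yeast strain carrying DNA damage repair alterations exposed to each compound.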
# [15] = NCI Yeast Anticancer Drug Screen. Data for the rad18 strain (AID 177); conditions: S. cerevisiae rad18 mutant growth inhibition, active compounds read high
# Procedure, shortened: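 Test articles were incubated with altered yeast defective in DNA damage repair. Results are given as inhibition of growth versus vehicle.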
# [16] = at 5.0 µM (retest, dose inferred, filed as 0.5)
# [17] = at 50.0 µM (retest, dose inferred, filed as 5.0)
smiles,measurement,setting,value
O=C1OC(=O)C2CCCC3CCCC1C32 (stereo unspecified),growth inhibition,[1]; at 1.2 µM,7%
same,growth inhibition,[1]; at 3.7 µM,51%
same,growth inhibition,[1]; at 11.0 µM,83% (active)
same,growth inhibition,[1]; at 33.0 µM,90% (active)
same,growth inhibition,[1]; at 100.0 µM,97% (active)
same,growth inhibition,[2]; at 1.2 µM,42%
same,growth inhibition,[2]; at 3.7 µM,54%
same,growth inhibition,[2]; at 11.0 µM,75% (active)
same,growth inhibition,[2]; at 33.0 µM,90% (active)
same,growth inhibition,[2]; at 100.0 µM,95% (active)
same,growth inhibition,[3]; at 1.2 µM,34%
same,growth inhibition,[3]; at 3.7 µM,48%
same,growth inhibition,[3]; at 11.0 µM,82% (active)
same,growth inhibition,[3]; at 33.0 µM,87% (active)
same,growth inhibition,[3]; at 100.0 µM,96% (active)
same,growth inhibition,[4]; at 1.2 µM,17%
same,growth inhibition,[4]; at 3.7 µM,68%
same,growth inhibition,[4]; [16],-10%
same,growth inhibition,[4]; at 11.0 µM,93% (active)
same,growth inhibition,[4]; at 33.0 µM,96% (active)
same,growth inhibition,[4]; [17],97% (active)
same,growth inhibition,[4]; at 50.0 µM,39%
same,growth inhibition,[4]; at 100.0 µM,96% (active)
same,growth inhibition,[5]; at 1.2 µM,39%
same,growth inhibition,[5]; at 3.7 µM,33%
same,growth inhibition,[5]; [16],-8%
same,growth inhibition,[5]; at 11.0 µM,71% (active)
same,growth inhibition,[5]; at 33.0 µM,95% (active)
same,growth inhibition,[5]; [17],99% (active)
same,growth inhibition,[5]; at 50.0 µM,36.8%
same,growth inhibition,[5]; at 100.0 µM,97% (active)
same,growth inhibition,[6]; at 1.2 µM,17%
same,growth inhibition,[6]; at 3.7 µM,28%
same,growth inhibition,[6]; at 11.0 µM,47%
same,growth inhibition,[6]; at 33.0 µM,87% (active)
same,growth inhibition,[6]; at 100.0 µM,94% (active)
same,growth inhibition,[7]; [16],-21%
same,growth inhibition,[7]; [17],10%
same,growth inhibition,[7]; at 50.0 µM,55.1%
same,growth inhibition,[8]; at 1.2 µM,40%
same,growth inhibition,[8]; at 3.7 µM,71% (active)
same,growth inhibition,[8]; at 11.0 µM,95% (active)
same,growth inhibition,[8]; at 33.0 µM,97% (active)
same,growth inhibition,[8]; at 100.0 µM,96% (active)
same,growth inhibition,[9]; [16],15%
same,growth inhibition,[9]; [17],98% (active)
same,growth inhibition,[9]; at 50.0 µM,20.8%
same,growth inhibition,[10]; at 1.2 µM,28%
same,growth inhibition,[10]; at 3.7 µM,66%
same,growth inhibition,[10]; [16],53%
same,growth inhibition,[10]; at 11.0 µM,93% (active)
same,growth inhibition,[10]; at 33.0 µM,96% (active)
same,growth inhibition,[10]; [17],99% (active)
same,growth inhibition,[10]; at 50.0 µM,71.5% (active)
same,growth inhibition,[10]; at 100.0 µM,97% (active)
same,growth inhibition,[11]; at 1.2 µM,36%
same,growth inhibition,[11]; at 3.7 µM,62%
same,growth inhibition,[11]; at 11.0 µM,80% (active)
same,growth inhibition,[11]; at 33.0 µM,89% (active)
same,growth inhibition,[11]; at 100.0 µM,96% (active)
same,growth inhibition,[12]; at 1.2 µM,44%
same,growth inhibition,[12]; at 3.7 µM,64%
same,growth inhibition,[12]; at 11.0 µM,93% (active)
same,growth inhibition,[12]; at 33.0 µM,96% (active)
same,growth inhibition,[12]; at 100.0 µM,97% (active)
same,growth inhibition,[13]; at 1.2 µM,26%
same,growth inhibition,[13]; at 3.7 µM,78% (active)
same,growth inhibition,[13]; at 11.0 µM,93% (active)
same,growth inhibition,[13]; at 33.0 µM,94% (active)
same,growth inhibition,[13]; at 100.0 µM,98% (active)
same,growth inhibition,[14]; [16],31%
same,growth inhibition,[14]; [17],98% (active)
same,growth inhibition,[14]; at 50.0 µM,26.9%
same,growth inhibition,[15]; at 1.2 µM,25%
same,growth inhibition,[15]; at 3.7 µM,67%
same,growth inhibition,[15]; at 11.0 µM,94% (active)
same,growth inhibition,[15]; at 33.0 µM,94% (active)
same,growth inhibition,[15]; at 100.0 µM,97% (active)
COc1ccccc1C(=O)OCC1CCCN2CCCCC12 (stereo unspecified),growth inhibition,[1]; at 1.2 µM,0%
same,growth inhibition,[1]; at 3.7 µM,-7%
same,growth inhibition,[1]; at 11.0 µM,7%
same,growth inhibition,[1]; at 33.0 µM,76% (active)
same,growth inhibition,[1]; at 100.0 µM,98% (active)
same,growth inhibition,[2]; at 1.2 µM,4%
same,growth inhibition,[2]; at 3.7 µM,-3%
same,growth inhibition,[2]; at 11.0 µM,80% (active)
same,growth inhibition,[2]; at 33.0 µM,97% (active)
same,growth inhibition,[2]; at 100.0 µM,98% (active)
same,growth inhibition,[3]; at 1.2 µM,23%
same,growth inhibition,[3]; at 3.7 µM,15%
same,growth inhibition,[3]; at 11.0 µM,73% (active)
same,growth inhibition,[3]; at 33.0 µM,91% (active)
same,growth inhibition,[3]; at 100.0 µM,98% (active)
same,growth inhibition,[4]; at 1.2 µM,8%
same,growth inhibition,[4]; at 3.7 µM,8%
same,growth inhibition,[4]; [16],21%
same,growth inhibition,[4]; at 11.0 µM,68%
same,growth inhibition,[4]; at 33.0 µM,97% (active)
same,growth inhibition,[4]; [17],99% (active)
same,growth inhibition,[4]; at 50.0 µM,90.7% (active)
same,growth inhibition,[4]; at 100.0 µM,97% (active)
same,growth inhibition,[5]; at 1.2 µM,0%
same,growth inhibition,[5]; at 3.7 µM,-6%
same,growth inhibition,[5]; [16],53%
same,growth inhibition,[5]; at 11.0 µM,0%
same,growth inhibition,[5]; at 33.0 µM,56%
same,growth inhibition,[5]; [17],99% (active)
same,growth inhibition,[5]; at 50.0 µM,93% (active)
same,growth inhibition,[5]; at 100.0 µM,98% (active)
same,growth inhibition,[6]; at 1.2 µM,10%
same,growth inhibition,[6]; at 3.7 µM,17%
same,growth inhibition,[6]; at 11.0 µM,77% (active)
same,growth inhibition,[6]; at 33.0 µM,98% (active)
same,growth inhibition,[6]; at 100.0 µM,99% (active)
same,growth inhibition,[7]; [16],-17%
same,growth inhibition,[7]; [17],40%
same,growth inhibition,[7]; at 50.0 µM,91.6% (active)
same,growth inhibition,[8]; at 1.2 µM,8%
same,growth inhibition,[8]; at 3.7 µM,-1%
same,growth inhibition,[8]; at 11.0 µM,-12%
same,growth inhibition,[8]; at 33.0 µM,63%
same,growth inhibition,[8]; at 100.0 µM,95% (active)
same,growth inhibition,[9]; [16],-9%
same,growth inhibition,[9]; [17],8%
same,growth inhibition,[9]; at 50.0 µM,90.9% (active)
same,growth inhibition,[10]; at 1.2 µM,-9%
same,growth inhibition,[10]; at 3.7 µM,-20%
same,growth inhibition,[10]; [16],7%
same,growth inhibition,[10]; at 11.0 µM,31%
same,growth inhibition,[10]; at 33.0 µM,97% (active)
same,growth inhibition,[10]; [17],91% (active)
same,growth inhibition,[10]; at 50.0 µM,90.8% (active)
same,growth inhibition,[10]; at 100.0 µM,97% (active)
same,growth inhibition,[11]; at 1.2 µM,-18%
same,growth inhibition,[11]; at 3.7 µM,-5%
same,growth inhibition,[11]; at 11.0 µM,94% (active)
same,growth inhibition,[11]; at 33.0 µM,96% (active)
same,growth inhibition,[11]; at 100.0 µM,98% (active)
same,growth inhibition,[12]; at 1.2 µM,23%
same,growth inhibition,[12]; at 3.7 µM,15%
same,growth inhibition,[12]; at 11.0 µM,73% (active)
same,growth inhibition,[12]; at 33.0 µM,91% (active)
same,growth inhibition,[12]; at 100.0 µM,98% (active)
same,growth inhibition,[13]; at 1.2 µM,10%
same,growth inhibition,[13]; at 3.7 µM,-15%
same,growth inhibition,[13]; at 11.0 µM,62%
same,growth inhibition,[13]; at 33.0 µM,63%
same,growth inhibition,[13]; at 100.0 µM,98% (active)
same,growth inhibition,[14]; [16],60%
same,growth inhibition,[14]; [17],99% (active)
same,growth inhibition,[14]; at 50.0 µM,90.3% (active)
same,growth inhibition,[15]; at 1.2 µM,-5%
same,growth inhibition,[15]; at 3.7 µM,-21%
same,growth inhibition,[15]; at 11.0 µM,35%
same,growth inhibition,[15]; at 33.0 µM,95% (active)
same,growth inhibition,[15]; at 100.0 µM,97% (active)
